Assay outcomes as filed in PubChem BioAssay.
KCNH2 3.1 inh = inhibitors of human KCNH2 3.1 potassium channel isoform | U2OS KCNH2 3.1, thallium flux FluxOr; active compounds read low | activity change, % (tested at about 1.8 µM) | actives 0.95% (n = 340,000) | AID 720553;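 active means maximum activity change below -70%; inconclusive means maximum activity change from -70% to -50%; inactive means maximum activity change above -50%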;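 further: thallium influx rate constant from kinetic fluorescence after stimulation buffer; on the % scale 0 is the no-effect control and ±100 the full control effect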
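U2OS cells transduced with KCNH2 3.1 mutant virus (1.77 x 10^8 /mL, 4 h), plated overnight at 37 C, loaded 45 min with FluxOr dye plus Red40 quencher. Thallium flux rate constant from kinetic reads after stimulation buffer, normalised to controls.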
A-T KAP1 phos = potential ataxia-telangiectasia treatments restoring KAP-1 phosphorylation | F2112 A-T fibroblasts, KAP-1 phosphorylation AlphaLISA; neocarzinostatin DNA damage 30 min before lysis | actives 0.19% (n = 320,000) | Potency, µM (top dose mostly 57.5 µM), without a hit: at the highest dose activation, hits mostly activators; further: potency means the concentration at half of the fitted maximal effect; % of control where 0% means no effect; nearly all actives have a fitted effect of over 45% in size
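hTERT-immortalized A-T patient fibroblasts (F2112), 500 cells/well in OPTI-MEM, 1% FBS, got compounds for 60 min, then NCS for 30 min at 37C. Lysates were then assayed for phospho-KAP-1 by AlphaLISA (anti-pKAP1 donor, anti-KAP1 acceptor beads), 6 hr at 25C.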
ALOX12 inh = ALOX12 (human) lipoxygenase inhibition. AID 1671190. P18054. purified 12hLO, xylenol orange hydroperoxide absorbance. Potency, µM (series often up to 108 µM), without a hit: at the highest dose activity change, negative = inhibition, most hits filed as inhibitors. actives 1.1% (n = 580,000); further: potency means the concentration at half of the fitted maximal effect; on the % scale 0 is the no-effect control and ±100 the full control effect
Target sequence (P18054 whole entry, looked up): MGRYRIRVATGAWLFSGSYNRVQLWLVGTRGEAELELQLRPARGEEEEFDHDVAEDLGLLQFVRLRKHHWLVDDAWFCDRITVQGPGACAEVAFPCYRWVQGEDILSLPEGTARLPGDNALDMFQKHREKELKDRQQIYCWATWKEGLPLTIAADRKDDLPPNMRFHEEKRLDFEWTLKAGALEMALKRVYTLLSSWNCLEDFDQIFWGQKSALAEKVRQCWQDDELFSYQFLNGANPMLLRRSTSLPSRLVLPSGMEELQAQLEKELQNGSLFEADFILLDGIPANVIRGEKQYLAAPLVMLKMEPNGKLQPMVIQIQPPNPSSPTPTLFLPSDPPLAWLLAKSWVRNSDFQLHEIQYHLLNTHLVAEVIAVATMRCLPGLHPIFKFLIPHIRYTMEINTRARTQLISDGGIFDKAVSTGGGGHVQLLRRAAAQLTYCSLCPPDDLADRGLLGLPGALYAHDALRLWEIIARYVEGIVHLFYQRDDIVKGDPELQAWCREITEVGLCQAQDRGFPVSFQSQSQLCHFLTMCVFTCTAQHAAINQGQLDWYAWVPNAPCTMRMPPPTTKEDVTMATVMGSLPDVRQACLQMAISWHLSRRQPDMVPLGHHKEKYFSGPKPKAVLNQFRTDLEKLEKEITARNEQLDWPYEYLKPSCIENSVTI
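Hydroperoxide product was detected by ferrous iron/xylenol orange as the 573 to 405 nm absorbance ratio. Arachidonic acid at 40 uM (final) was turned over for 30 min at room temperature by 150 nM human 12hLO, pH 7.0 Hepes buffer, after 15 min compound preincubation.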
KCNH2 WT inh = KCNH2 (human, wildtype) channel inhibition. U2OS, BacMam KCNH2, thallium flux FluxOr; active compounds read low. activity change, % at 1.84 µM. actives 0.37% (n = 340,000);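 active means maximum activity change below -70%; inconclusive means maximum activity change between -70% and -50%; inactive means maximum activity change above -50%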; further: on the % scale 0 is the no-effect control and ±100 the full control effect
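U2OS cells transduced with wild-type KCNH2 virus are loaded with FluxOr dye for 45 min, and thallium flux is measured in kinetic reads before and after stimulation buffer. Rate constants are normalized to DMSO controls.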
The depositor's hits bear a star; ? = inconclusive; . = not tested or not shown; [ ] = another dose, or the depositor's remark. An excerpt weighted towards active compounds, which were near 1.8% of everything screened. Unless noted, the call rests on the fitted dose curve; in most records, active means well fitted curve in the direction sought with a large enough effect; inconclusive means small, poorly fitted or top-dose-only effect, or another doubt; inactive means no such curve, though single readings can be large; an effect the other way counts as inactive or inconclusive.

SMILES	KCNH2 3.1 inh	A-T KAP1 phos	ALOX12 inh	KCNH2 WT inh
CN1C(=O)/C(=C\c2ccccc2F)Sc2ccc(C(=O)NC3CCN(Cc4ccccc4)CC3)cc21	-81*	-4%	-23%	-83*
c1ccc(C(c2ccccc2)c2noc(CN3CCN(C4CCCC4)CC3)n2)cc1	-30	5%	-11%	18
Cc1ccc(S(=O)(=O)Nc2cccc(C(=O)NC3CCN(Cc4ccccc4)CC3)c2)cc1F	-80*	1%	?	-39
O=C(NCCc1ccc(F)cc1)c1ccccn1	.	.	5%	.
COc1ccc(S(=O)(=O)N2CCN(C(=O)C3COc4ccccc4O3)CC2)cc1 (centres undefined)	-2	6%	40µM*	-2
Cc1ccc(OCCn2c(=S)[nH]c3ccccc32)c(C(C)C)c1	-11	5%	32µM*	6
CN(C)c1ccc(/C=N/NC(=S)NCc2ccccc2)cc1	-9	4%	?	8
Clc1cccc(Cc2c(-c3ccco3)nc3c4ccccc4ccn23)c1	.	.	10µM*	.
CSc1ccc(/C=N/Nc2ccc(Cl)c(C(=O)O)c2)cc1	-6	1%	?	-8
O=S(=O)(Nc1nc2ccccc2nc1NC1CCCCC1)c1ccc(F)cc1	.	.	0.63µM*	.
O=C(Cc1cccc(C(F)(F)F)c1)Nc1ccccc1	12	-1%	-41%	-10
CC(=O)Nc1ccc(S(=O)(=O)N(C)Cc2ccccc2)cc1	.	5%	-9%	-6
O=C(Nc1ccc(N2CCN(CCOc3ccc(Cl)cc3)CC2)c(C(=O)O)c1)c1ccc(F)cc1	.	.	45µM*	.
COc1ccc(S(=O)(=O)NC[C@@H]2C=C(C)[C@H](CC(=O)N3CCN(c4ccccn4)CC3)C[C@H]2C(C)C)cc1	.	.	-23%	.
O=c1c2cn[nH]c2[nH]c(=S)n1-c1ccccc1	4	.	6.3µM*	2
Cc1ccc(N2C(=O)c3cccc4c(C(=O)O)ccc(c34)C2=O)cc1	.	0%	-18%	.
CNC(=O)c1cc2cc(OC)ccc2n1CCN(C)C	1	.	-10%	2
O=C(/C=C/c1ccco1)NC(=S)Nc1cccc([N+](=O)[O-])c1	-7	.	40µM*	4
CCCCCCSc1ccc(-c2nc3ccc(C)cn3c2NCc2ccccc2)cc1	-16	28%	?	10
S=C1NCCc2ccccc2C1c1ccccc1Cl (centres undefined)	17	3%	?	21
Cc1ccc(NC(=S)NC(=O)C2CCCC2)c(Br)c1	8	7%	35µM*	-17
CCOc1cc(S(=O)(=O)N2CC=C(c3ccc(F)cc3)CC2)c(OCC)cc1-n1cnnn1	-82*	1%	3%	-102*
C(=N\N=C\c1cccs1)/c1cccs1	-1	-5%	5%	-1
CCOc1ccc(N(CC(=O)Nc2cc(C)ccc2C)S(=O)(=O)c2c(C)[nH]c(=O)[nH]c2=O)cc1	19	28µM*	0%	-6
Cc1ccc(S(=O)(=O)N2CCCN(C(C)c3nc4ccccc4c(=O)[nH]3)CC2)cc1 (centres undefined)	-1	-3%	141%	-280*
SMILES	KCNH2 3.1 inh	A-T KAP1 phos	ALOX12 inh	KCNH2 WT inh
Cc1nn(C)c2nc(-c3ccccn3)nc(N3CCC4(CC3)COC(=O)O4)c12	.	.	52%	.
CN(C)c1cccc(C(=O)N2CCC3(CC2)NC(=O)N(c2cccc(F)c2)N3)c1	.	.	2.2µM*	.
CNC(=O)c1cc2cc(OC)ccc2n1CCN(Cc1ccccc1)Cc1ccccc1	-75*	0%	?	9
COc1ccc(N2CCN(c3nc(=S)n(-c4ccccc4)c(C)c3C(C)=O)CC2)cc1	38	3%	40µM*	-6
COc1ccc2[nH]c(=O)c(-c3nnn(-c4ccccc4)n3)cc2c1	-10	6%	-2%	8
CCOc1ccc(C(=O)NC(=S)Nc2ccccc2N2CCC(C)CC2)cc1[N+](=O)[O-]	-24	-8%	35µM*	-9
Cn1cc(Br)c(NC(=O)/C=C/C(=O)O)n1	-122*	-4%	?	-6
CCN1CCN(C(c2cccs2)C(C)NS(=O)(=O)c2ccccc2)CC1 (centres undefined)	8	-1%	16%	2
O=C(CCc1nc2ccccc2n1-c1ccccc1)NCc1ccccc1F	.	.	6%	.
CCN(CC)CCC=C(c1cccs1)c1cccs1	?	.	50µM*	9
Fc1ccccc1-n1c(C23CC4CC(CC(C4)C2)C3)n[nH]c1=S	.	.	14µM*	.
COc1ccc(-c2cc(N3CCCC(NC(=O)c4c[nH]c5ccccc45)C3)n[nH]2)cc1 (centres undefined)	.	.	13%	.
COc1cccc(CNC(=O)COc2cc(O)c3c(=O)cc(-c4ccccc4)oc3c2)c1	.	.	28%	.
